Source: PubChem
POLB inh – qHTS Assay for Inhibitors of DNA Polymerase Beta | Pol beta primer extension/strand displacement, fluorescence kinetic | Potency, µM (top dose mostly 114 µM), for inactives: at the highest dose activity change, negative = inhibition, usual class: inhibitors | actives 1.3% (n = 340,000) | AID 485314, 2010; also: % is scaled to controls: 0 for no effect and ±100 for the full control effect
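Enzyme-only controls used 10 nM Pol beta; buffer lacking enzyme served as negative control. Compound preincubated 15 min, then 50 nM substrate added; 0 and 10 min reads at room temperature.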
Pol kappa inh – qHTS for Inhibitors of Polymerase Kappa; purified Pol kappa, fluorescent DNA synthesis assay, 10 min; Potency, µM (series often up to 107 µM), for inactives: top-dose activity, negative = inhibition, most hits filed as inhibitors; actives 0.53% (n = 400,000); AID 588579, 2011; also: % is scaled to controls: 0 for no effect and ±100 for the full control effect
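50 nM final substrate added after 15 min RT preincubation of 10 nM Pol kappa with compound; fluorescence read at 0 and 10 min.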
TDP1 inh – qHTS Assay for Inhibitors of Tyrosyl-DNA Phosphodiesterase (TDP1). recombinant TDP1, AlphaScreen DNA substrate cleavage. AID 485290, 2010. Tyrosyl-DNA phosphodiesterase 1 (Homo sapiens), Q9NUW8. actives 0.28% (n = 350,000). Potency, µM (doses to about 130 µM), for inactives: at the highest dose activity change, negative = inhibition, actives largely listed as inhibitors; also: % is scaled to controls: 0 for no effect and ±100 for the full control effect; nearly all actives have a fitted effect of over 40% in size
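Recombinant E. coli-expressed Tdp1 (1 nM) preincubated with compound 15 min at RT, then 5'-biotin/3'-phosphotyrosine-FITC DNA substrate (15 nM) added for 5 min. AlphaScreen beads (10 ug/ml) added, 10 min RT; tyrosine-FITC cleavage read as signal loss.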
FEN1 inhibitor – qHTS Assay for the Inhibitors of Human Flap endonuclease 1 (FEN1). P39748. Recombinant FEN1 flap cleavage, fluorescence, 15 min. Potency, µM (doses to about 114 µM), inactives show top-dose activity change, negative = inhibition, usual class: inhibitors. actives 0.35% (n = 390,000). AID 588795, 2011; also: % is scaled to controls: 0 for no effect and ±100 for the full control effect; nearly all actives have a fitted effect of over 65% in size
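Reaction started by adding substrate (50 nM final) to 10 nM enzyme after 15 min room-temperature compound preincubation. Reads at 0 and 15 min, with data normalized and fitted to a four-parameter Hill equation.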
POLI inh – qHTS for Inhibitors of Polymerase Iota. DNA polymerase iota (Homo sapiens), Q9UNA4. Pol iota fluorescent replication assay, 10 min. Potency, µM (titrated, usually from 115 µM), without a hit: at the highest dose activity, negative = inhibition, hits mostly inhibitors. actives 1% (n = 390,000). AID 588590, 2011
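Pol iota at 10 nM preincubated 15 min with compounds at room temperature; reaction started with fluorescent substrate, 50 nM final. Fluorescence read kinetically at 0 and 10 min; buffer-only wells as negative control.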
POLH inh – qHTS for Inhibitors of Polymerase Eta; DNA polymerase eta (Homo sapiens), Q9Y253; recombinant Pol eta, fluorescent DNA replication assay; Potency, µM (titrated, usually from 114 µM), without a hit: at the highest dose activity change, negative = inhibition, most hits filed as inhibitors; actives 1.2% (n = 390,000); AID 588591, 2011; also: % is scaled to controls: 0 for no effect and ±100 for the full control effect
Target sequence (Q9Y253 whole entry, looked up): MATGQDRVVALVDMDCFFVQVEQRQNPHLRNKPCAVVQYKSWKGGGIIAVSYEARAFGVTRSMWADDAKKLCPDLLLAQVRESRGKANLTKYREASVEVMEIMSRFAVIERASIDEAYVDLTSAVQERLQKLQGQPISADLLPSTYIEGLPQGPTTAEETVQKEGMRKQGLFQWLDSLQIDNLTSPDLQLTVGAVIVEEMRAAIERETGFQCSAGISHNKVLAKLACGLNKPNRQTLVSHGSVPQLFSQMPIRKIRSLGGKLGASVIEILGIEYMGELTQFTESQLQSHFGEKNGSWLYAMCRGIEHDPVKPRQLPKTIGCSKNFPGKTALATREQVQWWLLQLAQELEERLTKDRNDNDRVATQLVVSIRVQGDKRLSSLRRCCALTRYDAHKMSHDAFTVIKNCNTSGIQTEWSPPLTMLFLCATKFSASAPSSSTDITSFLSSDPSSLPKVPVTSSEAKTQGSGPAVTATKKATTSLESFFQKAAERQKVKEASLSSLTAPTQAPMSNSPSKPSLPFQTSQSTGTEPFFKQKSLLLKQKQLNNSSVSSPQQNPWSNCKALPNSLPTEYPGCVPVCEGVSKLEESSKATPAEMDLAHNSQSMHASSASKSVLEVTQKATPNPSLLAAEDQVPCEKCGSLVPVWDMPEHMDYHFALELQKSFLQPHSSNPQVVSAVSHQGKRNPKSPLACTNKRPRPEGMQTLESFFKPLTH
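Fluorescent replication assay: 50 nM final substrate added after a 15 min room-temperature compound preincubation with 10 nM enzyme. Signal taken at 0 min and again at 10 min.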
Active calls of the source: *; ? = inconclusive; · = not tested or not shown; [ ] = remark or other dose. Rows were chosen to be rich in hits. Some 2.4% of all compounds tested hit in one or more screens of this group. Calls follow the shape of the dose curve; as a rule, active = well fitted curve in the direction sought with a large enough effect; inconclusive = small, poorly fitted or top-dose-only effect, or another doubt; inactive = no such curve, though single readings can be large; an effect the other way counts as inactive or inconclusive. Potency is read from the fitted curve at half-maximal effect.

SMILES	POLB inh	Pol kappa inh	TDP1 inh	FEN1 inhibitor	POLI inh	POLH inh
COc1ccccc1NC(=O)CCc1nc2sc3c(c2c(=O)[nH]1)CCCC3	·	?	-5%	2%	25µM*	50µM*
CN(C)c1ccc(/C=C/c2nc3ccccc3s2)c(Cl)c1	·	-5%	·	-20%	2%	·
Nc1nc(=S)[nH]c2n[nH]nc12	·	0%	·	-23%	40µM*	·
CC[C@H](C)[C@H](NC(=O)CNC(=O)[C@H](CCCNC(=N)N)NC(=O)CNC(=O)[C@@H](NC(=O)[C@H](Cc1ccc(O)cc1)NC(=O)[C@H](Cc1c[nH]c2ccccc12)NC(=O)[C@H](C)NC(=O)[C@@H]1CCCN1C(=O)[C@H](CC(N)=O)NC(=O)[C@@H](NC(=O)[C@H](CC(=O)O)NC(=O)[C@@H]1CCCN1C(=O)[C@@H](N)[C@@H](C)O)[C@@H](C)CC)[C@@H](C)O)C(=O)N[C@@H](CCCNC(=N)N)C(=O)N1CCC[C@H]1C(=O)N[C@H](C(=O)NCC(=O)N[C@@H](CCCNC(=N)N)C(=O)N[C@@H](Cc1ccccc1)C(N)=O)C(C)C	·	-4%[12 µM]	15%	·	·	·
COc1ccccc1CN1CC2(CCN(C(=O)c3cnccn3)CC2)C1	·	5%[60.1 µM]	·	·	·	·
O=C(COc1ccccc1[N+](=O)[O-])OCC(=O)c1ccc(Br)s1	·	-21%	1%	-7%	-19%	79µM*
c1ccc(-c2oc3ncnc(NCCCN4CCOCC4)c3c2-c2ccccc2)cc1	1%	-7%	4%	-19%	12%	2%
Cc1ccccc1C(=O)Nc1ccccc1C(=O)N1CCC(C)CC1	20%	-14%	·	89µM*	-8%	-1%
CCN(c1ccccc1)S(=O)(=O)c1ccc(Oc2ccccc2C(C)=O)nc1	·	1%	0%	-4%	2%	-25%
Cc1ccc(CCNC(=O)c2cnc3c(-c4ccc(F)cc4)c(C)nn3c2C)cc1	2%	10%	2%	16%	12%	-19%
CN(Cc1ccccc1)S(=O)(=O)c1ccc2[nH]c(=O)oc2c1	-1%	-1%	·	-1%	-14%	-15%
CC(C)C[C@H](NC(=O)[C@H](Cc1ccccc1)C[C@@H](O)[C@H](Cc1ccccc1)NC(=O)OC(C)(C)C)C(=O)N[C@@H](Cc1ccccc1)C(N)=O	·	-4%[60.1 µM]	5%	·	·	·
O=C(CSc1nc(-c2ccccc2)[nH]c1-c1ccccc1)Nc1ccc2c(c1)OCCO2	8%	-4%	10%	-9%	14%	?
O=[N+]([O-])c1ccc(Cl)c(S(=O)(=O)/N=C(/Nc2cccnc2)c2ccccc2)c1	·	-14%	2%	-1%	105%	1%
O=C(N/N=C/c1c[nH]c2ccccc12)c1sc2ccccc2c1Cl	0%	-19%	11%	-22%	139%	-11%
CCOC(=O)C1CCCN(C(=O)c2cc(-c3ccncc3)nc3ccccc23)C1 (configuration not stated)	·	1%	·	6%	32%	-23%
Cc1cc(C(=O)CSc2nnc(-c3ccco3)o2)c(C)n1Cc1ccco1	45µM*	-20%	5%	1%	?	?
COc1ccc(C(=O)N(Cc2ccccc2)Cc2ccco2)c(O)c1	·	·	0%	·	·	·
COc1ccc(NS(=O)(=O)c2ccc(NN=Cc3ccc(C(=O)O)cc3)c([N+](=O)[O-])c2)cc1	·	·	45µM*	·	·	·
CC1(C)NC(=O)N(CN2C(=O)NC(C)(C)C2=O)C1=O	79µM*	2%	7%	-2%	-4%	-8%
CCN(CC)c1cc(C)c(/C=C/c2ccnc3ccccc23)cc1C	·	-9%	·	?	6%	·
[O-][n+]1onc2c1CCC(=N/O)/C2=N\Nc1ccccc1	40µM*	·	6%	·	·	·
O=C(O)/C=C/c1cc(F)c(S(=O)(=O)N2CCN(S(=O)(=O)c3ccc4c(c3)OCCO4)CC2)cc1F	·	·	50µM*	·	·	·
O=C1CCC/C1=C/Nc1ccc2c(c1)OCO2	25µM*	-3%	7%	-13%	22%	5%
O=C(CCS(=O)(=O)c1ccccc1)Nc1nnc(C(F)(F)F)s1	50µM*	0%	·	3%	6%	-10%
SMILES	POLB inh	Pol kappa inh	TDP1 inh	FEN1 inhibitor	POLI inh	POLH inh
COc1ccc(OC)c2c(C)c(C)[nH]c12	28µM*	-10%	·	-17%	-16%	-17%
Cn1c(N)c(C(=O)COC(=O)c2cc(-c3ccco3)nc3ccccc23)c(=O)n(Cc2ccccc2)c1=O	20µM*	·	0%	·	·	·
CN(C)c1nc(N/N=C/c2ccccc2O)nc(Nc2ccc(F)cc2)n1	?	?	11%	-24%	68%	79µM*
O=C(Nc1ccc(F)cc1F)c1cccc2c1C(=O)N(C1CCCCC1)C2	13µM*	-39%	-7%	11%	?	-22%
CC1=C(c2ccc(F)cc2)S(=O)(=O)N=C1N1CCC(C(=O)NCCc2ccco2)CC1	25µM*	-18%	7%	2%	-26%	·
CCc1cc2c(cc3c(=O)n(CCCC(=O)NCc4cccc(Br)c4)ncn32)s1	4%	10%	1%	22%	48%	-8%
CCOC(=O)CCc1cc(F)c(S(=O)(=O)N2CCN(S(=O)(=O)c3ccc4c(c3)OCCO4)CC2)cc1F	·	·	0%	·	·	·
Cc1ccc2ccc3cc(C(=O)Nc4ccc(C)c(F)c4)nc3c2[nH]1	?	-15%	-4%	-16%	89µM*	-11%
COc1ccc(OC)c(NC(=O)CSc2nc(-c3ccccc3C)nc3cc(=O)[nH]n23)c1	4%	-3%	5%	-6%	11%	-22%
O=c1ccc(C(F)(F)F)cn1Cc1cc(=O)n2cc(Br)ccc2n1	13µM*	?	·	-11%	?	-2%
CN(C)[C@H]1C(=O)C(C(=O)NCN2CCCC2)=C(O)[C@]2(O)C(=O)C3=C(O)c4c(O)cccc4[C@](C)(O)[C@H]3C[C@H]12	·	3.8µM*	0.2µM*	·	·	·
Cc1ccnc(N2C(=O)c3ccccc3C2Nc2cccc(C)c2C)c1 (configuration not stated)	-13%	3%	5%	-16%	1%	-17%
C=CC[n+]1cccc2cccc(O)c21	·	3%	·	-1%	13µM*	·
O=C1OCC2OC(O)C(O)C(O)C2OC(=O)c2cc(O)c(O)c(O)c2-c2c(O)c(O)c3oc(=O)c4c(c(O)c(O)c5oc(=O)c2c3c54)-c2c1cc(O)c(O)c2O (configuration not stated)	0.16µM*	·	0.14µM*	·	·	·
Cc1ccc(-c2cc(C(=O)N/N=C/c3c[nH]c4ccccc34)n[nH]2)o1	28µM*	?	8%	-7%	?	-15%
Cc1cc2ccccc2c[n+]1C1CCCCC1	·	6%	·	-16%	16%	·
OCCOC[C@H]1O[C@H](OCCO)[C@H](OCCO)[C@@H](OCCO)[C@@H]1OCCO (tested in a mixture with another compound)	·	5%[19.4 µM]	·	·	·	·
CCOc1ccccc1C(O)C1=CC(=O)c2ccccc2C1=O (configuration not stated)	·	?	·	-11%	6.3µM*	3.2µM*
CCOC(=O)c1c(-n2cnnn2)sc2c1CCCC2	11%	-5%	0%	16%	7%	4%
Cc1cccc(NC(=O)CSc2cn(CC(=O)N3CCOCC3)c3ccccc23)c1	1%	-9%	3%	-1%	20%	-25%
